Source: PubChem BioAssay (several laboratories)
Most compounds without a hit are left out; they make up all but 4.6% or so of the library.
TIM10 inh: growth inhibitors of isogenic TIM10 control yeast, primary screen, counter-screen for tim10-1 yeast inhibitor project, luminescence, uHTS. S. cerevisiae TIM10 strain growth, BacTiter-Glo luminescence, 24 h. AID 463195, 2010. inhibition, % at 10 µM. hit rate 1.4% among 330,000;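 active = inhibition of 40% or more at the single tested concentration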;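 note: wild-type TIM10 isogenic control strain grown at permissive 25 °C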
NALP3 yeast inh: NALP3 inflammasome inhibitors in reconstituted yeast, primary screen, luminescence, uHTS | Yeast reconstituted NLRP3/ASC/caspase-1, beta-gal luminescence, 24 h | inhibition, % at 10 µM | hit rate 0.39% among 330,000 | AID 2825, 2010;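 active = inhibition of 50% or more; inactive = inhibition below 50%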;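 note: plate controls were induced DMSO wells for no effect and uninduced yeast grown without galactose for full effect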
SKKanGAS inh: S. pyogenes SKKanGAS growth inhibitors in kanamycin, primary screen, streptokinase expression inhibitor project, SKKanGAS strain, BacTiter-Glo luminescence. inhibition, % at 7.5 µM. AID 1662, 2009. hit rate 1.3% among 300,000. 6 h;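 active = mean replicate score, as percent of positive control median, at least 50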;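 note: strain carries kanamycin resistance gene driven by streptokinase promoter and grows in 40 µg/ml kanamycin; loss of luminescence reflects streptokinase promoter inhibition or plain growth inhibition; 0% = median of DMSO wells and 100% = positive control at its reference dose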
tim10-1 inh: growth inhibitors of tim10-1 mutant yeast, primary screen, luminescence, uHTS; hit rate 2.2% among 330,000; inhibition, % at 20 µM; S. cerevisiae tim10-1 ts strain growth, BacTiter-Glo, 24 h; AID 463190, 2010;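 active = inhibition of at least 40%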;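 note: mutant grown at 25 °C; 0% = DMSO wells with yeast and 100% = wells holding no yeast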
PfHsp90 yeast 2: growth inhibition of PfHsp90-expressing yeast, primary screen, antimalarial PfHsp90 inhibitor project, S. cerevisiae, BacTiter-Glo luminescence, single point, set 2. hit rate 0.32% among 310,000. BacTiter-Glo ATP, 48 h; yeast lacking PDR1 and PDR3 efflux regulators. inhibition, % at 9.4 µM;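 active = every replicate shows inhibition above about 80%, whatever the replicate mean, limit read from the data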;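 note: 0% = DMSO neutral controls and 100% = 20 µM radicicol positive controls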
tim23-1 inh: growth inhibitors of tim23-1 mutant yeast, primary screen, luminescence, uHTS; S. cerevisiae tim23-1 growth, BacTiter-Glo luminescence, 24 h; inhibition, % at 20 µM; hit rate 1.3% among 330,000;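 active = growth inhibition of the mutant yeast at or above 50%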;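 note: temperature-sensitive mutant grown at 25 °C; plate controls were DMSO-treated mutant yeast for no effect and medium wells lacking yeast for full effect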
tim10-1 confirm: growth inhibitors of tim10-1 mutant yeast, confirmation, single concentration, luminescence, S. cerevisiae | inhibition, % at 20 µM | hit rate 56% among 7,400 | S. cerevisiae tim10-1 ts strain growth, BacTiter-Glo, 24 h | AID 463213, 2010 | shares compounds with tim10-1 inh;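 active = inhibition of yeast growth at or above a set limit in either of two repeat tests at 20 µM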;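 note: tim10-1 mutant grown at permissive 25 °C to find synthetic lethal compounds; 0% = DMSO yeast wells and 100% = medium wells without yeast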
* marks the source's active call; other numbers are inactive results; x = not tested or not shown.

SMILES	TIM10 inh	NALP3 yeast inh	SKKanGAS inh	tim10-1 inh	PfHsp90 yeast 2	tim23-1 inh	tim10-1 confirm
O=C(N/N=C\c1ccccn1)C1c2ccccc2Oc2ccccc21	5.0	2.0	20.6	43.2*	6.8	24.5	18.1
CC(=O)CCSc1nnc(-c2cccc(S(=O)(=O)N3CCOCC3)c2)o1	-2.8	10.7	-3.5	9.9	x	-1.8	x
N/C(=N\OC(=O)COc1ccc(Cl)cc1Br)c1ccncc1	x	x	x	x	4.0	x	x
Cc1nc(NC(=S)NC(=O)c2cccs2)ccc1Br	11.4	13.6	-14.3	2.1	-3.8	11.6	x
COc1ccc(-c2ccccc2[C@H]2[C@@H]3C=CC[C@@H](C)[C@@H]3C(=O)N2Cc2ccccc2)cc1	8.5	x	x	24.0	10.2	47.5	x
Nc1cc(Cl)ccc1N1CCCCCC1	-7.2	17.8	-0.3	8.6	9.1	11.5	x
CCC(C(=O)c1ccc(O)cc1)c1ccccc1 (configuration not stated)	19.7	-65.9	-3.1	45.7*	-5.1	24.3	27.9
CC(OC(=O)c1nccnc1N)C(=O)Nc1ccc(S(=O)(=O)N2CCCC2)cc1 (configuration not stated)	6.5	-6.1	-2.6	19.8	10.2	0.2	x
CCOc1ccc(CCNC(=O)c2ccc(OCc3c(C)noc3C)cc2)cc1OCC	2.4	0.7	4.4	8.0	-14.4	6.3	x
COc1ccccc1OCCn1c(=O)oc2ccc(C)cc21	4.7	1.4	-6.1	14.3	-10.7	9.2	x
N#Cc1ccc(C(=O)Nc2cccc(S(=O)(=O)NC3=NCCC3)c2)cc1	10.4	20.3	x	10.4	-2.8	5.7	x
Cc1ccc(SCCNS(=O)(=O)c2ccc(F)cc2)cc1	-12.5	21.4	0.9	40.8*	x	35.9	15.4
CCOc1cc(NC(=O)c2ccccc2OC)c(OCC)cc1NC(=O)c1ccccc1	-0.2	6.8	0.7	-19.4	10.6	-16.8	x
COc1ccc(S(=O)(=O)N2CCN(C(=O)c3cccc(Cl)c3)CC2)cc1	20.3	15.9	-2.9	56.3*	2.1	41.0	26.8
Cc1onc(-c2ccccc2)c1C(=O)Nc1sc2c(c1C(N)=O)CCC2	12.9	-3.7	-2.8	46.5*	x	22.6	27.5
COc1cc2c(cc1OC)C(Cc1ccc(O)c(Oc3ccc(C[C@H]4c5cc(OC)c(OC)cc5CCN4C)cc3)c1)N(C)CC2 (some centres not stated)	-4.1	12.3	x	-10.8	x	-9.1	x
CCCc1cnc(N2CCN(C(=O)c3ccc(OC)cc3)CC2)nc1	16.5	28.8	-1.1	22.6	-27.8	25.6	x
CCSc1ccc2nnc(-c3cccc(F)c3)n2n1	33.4	28.1	-7.2	40.3*	-13.0	37.6	34.5*
O=C(/C=C/c1ccccc1[N+](=O)[O-])NCCN1C(=O)S/C(=C\c2ccc(F)cc2)C1=O	9.9	1.1	-7.4	8.8	x	14.4	x
COc1ccc(C(=O)/C=C2/c3ccccc3CC(C)(C)N2C)cc1	20.4	13.1	-1.3	46.7*	x	39.0	26.8
CCOc1ccc2nc(SC3CC(=O)N(c4ccc(OC)cc4OC)C3=O)sc2c1 (configuration not stated)	36.1	20.4	-9.1	44.0*	-23.8	34.5	43.0*
CC(C)c1ccc(S(=O)(=O)N2CCN(C(=O)Cc3ccsc3)CC2)cc1	13.3	15.0	8.9	42.9*	23.9	26.7	12.1
O=C(NCc1ccc2c(c1)OCO2)C(=O)NCC1OCCN1S(=O)(=O)c1ccccc1 (configuration not stated)	-4.2	1.3	2.2	4.8	4.9	9.9	x
COc1ccc(/C=C/C(=O)NC(=S)NNC(=O)[C@H]2C[C@@H]2c2ccccc2)cc1OC	4.0	3.1	63.2*	47.7*	-68.3	0.7	11.1
CCOC(=O)C1CCN(C(=O)c2ccc(OC)cc2OC)CC1	-2.5	3.8	-5.9	-8.5	10.0	-1.5	x
SMILES	TIM10 inh	NALP3 yeast inh	SKKanGAS inh	tim10-1 inh	PfHsp90 yeast 2	tim23-1 inh	tim10-1 confirm
CC(C)NC(=O)NC(=O)COc1ccc(Br)cc1Br	18.1	17.9	-6.2	44.7*	-42.8	45.3	23.8
CCC1CCCCN1S(=O)(=O)c1ccc(NC(=O)c2nc(S(C)(=O)=O)ncc2Cl)cc1 (configuration not stated)	23.8	-2.5	50.6*	53.7*	3.4	38.3	8.9
CCCCNC(=S)Nc1ccccc1Cc1ccccc1	23.2	6.6	5.4	40.7*	x	7.9	23.7
COc1ccc(-n2cnnc2SCC(=O)c2cc(C)n(Cc3cccs3)c2C)cc1	25.4	6.0	12.9	44.2*	-19.0	20.6	23.2
COc1ccc(C(=O)c2ccc(OC)cc2O)c(O)c1	15.3	35.3	28.7	41.1*	-8.0	21.1	35.9*
Cc1nc2ccccn2c1C(=O)N/N=C/c1ccccc1	-9.7	-0.8	1.4	12.3	-7.5	10.8	x
CCOC(=O)C1CC2CC(C1)CN(C(=O)C1CCCCC1)C2 (configuration not stated)	0.9	6.9	3.0	23.3	7.9	21.9	x
CCc1noc(C)c1C(=O)Nc1ccc(S(=O)(=O)N2CCC(C)CC2)cc1	11.4	6.0	9.7	22.4	23.2	33.8	x
Nc1ccc(Nc2ccccc2N)cc1	-4.6	34.2	x	35.3	-43.4	26.3	x
CCC(C)(C)NC(=O)C(c1ccc(F)cc1)N(Cc1ccccc1)C(=O)c1cnccn1 (configuration not stated)	17.0	8.0	3.3	27.6	4.5	24.8	x
Fc1ccc(-c2nn3c(C4COc5ccccc5O4)nnc3s2)cc1 (configuration not stated)	34.3	1.8	-3.7	47.5*	-143.8	25.3	43.2*
Cc1cc(C)n(-c2nnc(NC(C)(C)C)nn2)n1	9.4	23.6	1.8	5.8	10.5	7.0	x
Cc1nc2sc(-c3ccccc3)cc2c(=O)n1N	-7.8	25.6	33.9	28.2	44.7	13.4	x
COc1ccccc1C(CNC(=O)c1cccc(S(=O)(=O)Nc2ccc(C)cc2)c1)N(C)C (configuration not stated)	-23.1	1.5	3.4	-11.7	48.3	-33.5	x
Cc1cc(N2CCC(C(=O)NC3CCCCC3)CC2)nc(-c2ccccc2)n1	26.5	32.5	-2.3	45.3*	-3.3	-7.5	16.1
Cc1cccc(-c2nc(Nc3ccc(N4CCOCC4)cc3)c3ccccc3n2)c1	5.9	24.9	12.4	26.9	11.6	32.3	x
COc1ccc(Br)cc1[C@H]1[C@H]2C=CC[C@@H](C)[C@@H]2C(=O)N1Cc1ccccc1	10.2	19.5	42.3	59.7*	-9.5	12.0	42.3*
Cc1c(C(=O)Nc2ccccc2-c2ccccc2)cccc1[N+](=O)[O-]	32.8	-0.1	0.1	41.9*	5.6	44.9	29.1
